In the supplement of paper PMC11732987, “Enantioselective OTUD7B fragment discovery through chemoproteomics screening and high-throughput optimisation” (Communications Chemistry, 2025):

How the values were obtained:
Test in all cases: log2 ratio of Biotin-Ahx-Ub-VS probe labelling (fragment/DMSO); higher = less target engagement (more negative = stronger competition), active = hit call of the paper (q ≤ 0.05, log2 ratio ≤ -1)
Conditions in all cases: compound concentration: 200 uM; treatment time: 3 h
USP19 = target: T1, USP19 (UniProt O94966)
T1 sequence (whole entry): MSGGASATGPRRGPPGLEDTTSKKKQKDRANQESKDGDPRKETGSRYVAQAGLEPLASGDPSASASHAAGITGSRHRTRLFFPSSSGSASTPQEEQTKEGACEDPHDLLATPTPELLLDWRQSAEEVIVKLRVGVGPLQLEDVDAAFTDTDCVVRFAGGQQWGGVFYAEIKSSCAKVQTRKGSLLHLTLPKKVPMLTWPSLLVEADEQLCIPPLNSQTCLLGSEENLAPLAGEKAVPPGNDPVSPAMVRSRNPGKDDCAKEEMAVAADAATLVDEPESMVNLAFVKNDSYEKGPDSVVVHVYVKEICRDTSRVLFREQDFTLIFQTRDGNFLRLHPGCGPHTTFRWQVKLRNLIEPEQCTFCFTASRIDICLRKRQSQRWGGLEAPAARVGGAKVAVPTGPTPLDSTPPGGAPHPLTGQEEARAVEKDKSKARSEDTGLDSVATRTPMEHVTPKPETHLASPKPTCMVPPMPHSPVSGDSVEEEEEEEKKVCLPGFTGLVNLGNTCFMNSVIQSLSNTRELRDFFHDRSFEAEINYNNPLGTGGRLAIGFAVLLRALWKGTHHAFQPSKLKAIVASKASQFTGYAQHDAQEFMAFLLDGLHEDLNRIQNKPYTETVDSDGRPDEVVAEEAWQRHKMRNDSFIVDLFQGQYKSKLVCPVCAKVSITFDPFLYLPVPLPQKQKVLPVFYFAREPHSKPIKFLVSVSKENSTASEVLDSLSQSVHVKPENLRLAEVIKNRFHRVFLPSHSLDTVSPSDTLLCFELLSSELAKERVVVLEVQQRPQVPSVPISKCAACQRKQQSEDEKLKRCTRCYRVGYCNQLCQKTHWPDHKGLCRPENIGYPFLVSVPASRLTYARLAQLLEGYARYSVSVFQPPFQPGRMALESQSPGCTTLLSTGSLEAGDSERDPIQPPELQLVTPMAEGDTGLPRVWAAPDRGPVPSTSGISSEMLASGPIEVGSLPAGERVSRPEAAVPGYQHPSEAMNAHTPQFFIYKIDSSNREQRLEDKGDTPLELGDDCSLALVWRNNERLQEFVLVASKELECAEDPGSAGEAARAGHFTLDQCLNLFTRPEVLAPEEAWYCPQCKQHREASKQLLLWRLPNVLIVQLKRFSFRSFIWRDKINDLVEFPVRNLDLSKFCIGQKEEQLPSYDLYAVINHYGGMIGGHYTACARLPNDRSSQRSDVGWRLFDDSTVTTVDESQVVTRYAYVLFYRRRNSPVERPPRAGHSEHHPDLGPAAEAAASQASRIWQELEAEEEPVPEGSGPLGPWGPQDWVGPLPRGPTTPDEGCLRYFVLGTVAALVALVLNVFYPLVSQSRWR
How it was run: (§1)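 Fragment (200 µM) or vehicle was incubated for 3 h with triplicate HEK293T lysate samples of 495 µg, which were then treated with Biotin-Ahx-Ub-VS at 0.5 µM final for 1 h. Labelled DUBs were enriched on NeutrAvidin, digested with LysC and trypsin, and analysed by diaPASEF LC-MS/MS. Values are average log2 fragment/vehicle ratios from an unpaired t-test on global-median-normalised Spectronaut label-free quantities, using proteins with ≥2 unique peptides.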

USP22 = target: T2, USP22 (UniProt Q9UPT9)
T2 sequence (whole entry): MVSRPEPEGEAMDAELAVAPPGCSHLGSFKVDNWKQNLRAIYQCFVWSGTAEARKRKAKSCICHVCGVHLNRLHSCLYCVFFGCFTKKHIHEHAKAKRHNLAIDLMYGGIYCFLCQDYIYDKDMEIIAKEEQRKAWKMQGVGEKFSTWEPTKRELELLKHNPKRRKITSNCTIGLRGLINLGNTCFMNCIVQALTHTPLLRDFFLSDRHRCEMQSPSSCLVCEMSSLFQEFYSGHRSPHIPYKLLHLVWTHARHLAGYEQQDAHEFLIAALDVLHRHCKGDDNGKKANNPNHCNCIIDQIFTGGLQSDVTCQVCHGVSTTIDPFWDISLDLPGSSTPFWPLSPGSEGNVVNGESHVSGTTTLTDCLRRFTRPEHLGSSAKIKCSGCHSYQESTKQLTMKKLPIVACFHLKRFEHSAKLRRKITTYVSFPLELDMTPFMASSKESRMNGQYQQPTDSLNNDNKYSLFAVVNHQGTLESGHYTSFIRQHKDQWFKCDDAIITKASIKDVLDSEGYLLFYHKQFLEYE
How it was run: as §1

USP24 = USP24 (UniProt Q9UPU5)
How it was run: as §1

USP25 = target: T3, USP25 (UniProt Q9UHP3)
T3 sequence (whole entry): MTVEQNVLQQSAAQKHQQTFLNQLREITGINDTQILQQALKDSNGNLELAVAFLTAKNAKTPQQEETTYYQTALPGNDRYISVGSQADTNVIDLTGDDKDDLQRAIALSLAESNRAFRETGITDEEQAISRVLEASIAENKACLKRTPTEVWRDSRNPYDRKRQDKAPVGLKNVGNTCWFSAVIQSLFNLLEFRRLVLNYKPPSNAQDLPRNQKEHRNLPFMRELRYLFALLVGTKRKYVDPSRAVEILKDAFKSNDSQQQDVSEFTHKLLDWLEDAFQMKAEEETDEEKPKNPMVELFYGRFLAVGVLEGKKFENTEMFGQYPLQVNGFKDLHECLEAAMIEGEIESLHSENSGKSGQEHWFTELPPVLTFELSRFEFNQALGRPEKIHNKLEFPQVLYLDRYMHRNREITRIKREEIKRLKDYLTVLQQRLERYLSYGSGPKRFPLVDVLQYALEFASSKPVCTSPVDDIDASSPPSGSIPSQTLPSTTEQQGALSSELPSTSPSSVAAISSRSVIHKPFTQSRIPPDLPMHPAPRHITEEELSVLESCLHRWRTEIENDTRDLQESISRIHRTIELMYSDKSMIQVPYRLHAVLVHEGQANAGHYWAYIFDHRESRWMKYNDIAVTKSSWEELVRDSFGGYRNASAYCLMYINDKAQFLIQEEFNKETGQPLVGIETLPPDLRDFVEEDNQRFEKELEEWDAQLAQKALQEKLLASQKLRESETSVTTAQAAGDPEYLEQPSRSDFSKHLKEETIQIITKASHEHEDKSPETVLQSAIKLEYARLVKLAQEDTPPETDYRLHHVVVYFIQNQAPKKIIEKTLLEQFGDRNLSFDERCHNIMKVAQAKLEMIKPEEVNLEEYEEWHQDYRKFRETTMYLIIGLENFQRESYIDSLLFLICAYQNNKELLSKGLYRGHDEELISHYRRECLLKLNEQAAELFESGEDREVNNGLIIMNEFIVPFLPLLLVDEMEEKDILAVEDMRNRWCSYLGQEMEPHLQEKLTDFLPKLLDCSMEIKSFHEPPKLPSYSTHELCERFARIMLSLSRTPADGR
How it was run: as §1

USP28 = target: T4, USP28 (UniProt Q96RU2)
T4 sequence (whole entry): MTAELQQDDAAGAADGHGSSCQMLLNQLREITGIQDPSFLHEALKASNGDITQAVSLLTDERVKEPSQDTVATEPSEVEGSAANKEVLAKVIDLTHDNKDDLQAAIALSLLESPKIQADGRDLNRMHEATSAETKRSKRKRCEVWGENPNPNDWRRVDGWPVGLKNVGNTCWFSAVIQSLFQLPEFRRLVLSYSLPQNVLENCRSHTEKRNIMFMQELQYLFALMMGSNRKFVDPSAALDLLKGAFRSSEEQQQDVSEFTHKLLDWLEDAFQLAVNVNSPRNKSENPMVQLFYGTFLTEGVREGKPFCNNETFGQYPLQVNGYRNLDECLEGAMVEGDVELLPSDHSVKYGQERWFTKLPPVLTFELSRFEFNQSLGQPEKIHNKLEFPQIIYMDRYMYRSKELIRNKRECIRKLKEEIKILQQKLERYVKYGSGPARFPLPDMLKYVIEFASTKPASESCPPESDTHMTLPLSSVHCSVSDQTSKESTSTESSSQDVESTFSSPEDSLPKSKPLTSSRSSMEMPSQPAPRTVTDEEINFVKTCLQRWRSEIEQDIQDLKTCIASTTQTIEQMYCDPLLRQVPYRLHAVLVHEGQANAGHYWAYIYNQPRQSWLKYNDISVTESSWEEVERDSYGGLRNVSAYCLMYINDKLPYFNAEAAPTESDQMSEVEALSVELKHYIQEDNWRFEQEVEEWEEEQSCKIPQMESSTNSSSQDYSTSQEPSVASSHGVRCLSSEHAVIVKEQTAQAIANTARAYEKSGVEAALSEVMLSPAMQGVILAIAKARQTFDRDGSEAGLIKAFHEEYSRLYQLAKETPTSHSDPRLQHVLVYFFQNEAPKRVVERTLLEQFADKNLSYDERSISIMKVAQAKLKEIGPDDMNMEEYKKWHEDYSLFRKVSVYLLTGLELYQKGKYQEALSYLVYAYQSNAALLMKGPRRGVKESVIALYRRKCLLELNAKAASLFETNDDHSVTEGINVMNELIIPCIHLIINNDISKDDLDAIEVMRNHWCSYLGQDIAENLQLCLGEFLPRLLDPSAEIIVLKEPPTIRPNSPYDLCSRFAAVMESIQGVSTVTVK
How it was run: as §1

Measured: log2 ratio of Biotin-Ahx-Ub-VS probe labelling

USP24, sequence (Q9UPU5 whole entry): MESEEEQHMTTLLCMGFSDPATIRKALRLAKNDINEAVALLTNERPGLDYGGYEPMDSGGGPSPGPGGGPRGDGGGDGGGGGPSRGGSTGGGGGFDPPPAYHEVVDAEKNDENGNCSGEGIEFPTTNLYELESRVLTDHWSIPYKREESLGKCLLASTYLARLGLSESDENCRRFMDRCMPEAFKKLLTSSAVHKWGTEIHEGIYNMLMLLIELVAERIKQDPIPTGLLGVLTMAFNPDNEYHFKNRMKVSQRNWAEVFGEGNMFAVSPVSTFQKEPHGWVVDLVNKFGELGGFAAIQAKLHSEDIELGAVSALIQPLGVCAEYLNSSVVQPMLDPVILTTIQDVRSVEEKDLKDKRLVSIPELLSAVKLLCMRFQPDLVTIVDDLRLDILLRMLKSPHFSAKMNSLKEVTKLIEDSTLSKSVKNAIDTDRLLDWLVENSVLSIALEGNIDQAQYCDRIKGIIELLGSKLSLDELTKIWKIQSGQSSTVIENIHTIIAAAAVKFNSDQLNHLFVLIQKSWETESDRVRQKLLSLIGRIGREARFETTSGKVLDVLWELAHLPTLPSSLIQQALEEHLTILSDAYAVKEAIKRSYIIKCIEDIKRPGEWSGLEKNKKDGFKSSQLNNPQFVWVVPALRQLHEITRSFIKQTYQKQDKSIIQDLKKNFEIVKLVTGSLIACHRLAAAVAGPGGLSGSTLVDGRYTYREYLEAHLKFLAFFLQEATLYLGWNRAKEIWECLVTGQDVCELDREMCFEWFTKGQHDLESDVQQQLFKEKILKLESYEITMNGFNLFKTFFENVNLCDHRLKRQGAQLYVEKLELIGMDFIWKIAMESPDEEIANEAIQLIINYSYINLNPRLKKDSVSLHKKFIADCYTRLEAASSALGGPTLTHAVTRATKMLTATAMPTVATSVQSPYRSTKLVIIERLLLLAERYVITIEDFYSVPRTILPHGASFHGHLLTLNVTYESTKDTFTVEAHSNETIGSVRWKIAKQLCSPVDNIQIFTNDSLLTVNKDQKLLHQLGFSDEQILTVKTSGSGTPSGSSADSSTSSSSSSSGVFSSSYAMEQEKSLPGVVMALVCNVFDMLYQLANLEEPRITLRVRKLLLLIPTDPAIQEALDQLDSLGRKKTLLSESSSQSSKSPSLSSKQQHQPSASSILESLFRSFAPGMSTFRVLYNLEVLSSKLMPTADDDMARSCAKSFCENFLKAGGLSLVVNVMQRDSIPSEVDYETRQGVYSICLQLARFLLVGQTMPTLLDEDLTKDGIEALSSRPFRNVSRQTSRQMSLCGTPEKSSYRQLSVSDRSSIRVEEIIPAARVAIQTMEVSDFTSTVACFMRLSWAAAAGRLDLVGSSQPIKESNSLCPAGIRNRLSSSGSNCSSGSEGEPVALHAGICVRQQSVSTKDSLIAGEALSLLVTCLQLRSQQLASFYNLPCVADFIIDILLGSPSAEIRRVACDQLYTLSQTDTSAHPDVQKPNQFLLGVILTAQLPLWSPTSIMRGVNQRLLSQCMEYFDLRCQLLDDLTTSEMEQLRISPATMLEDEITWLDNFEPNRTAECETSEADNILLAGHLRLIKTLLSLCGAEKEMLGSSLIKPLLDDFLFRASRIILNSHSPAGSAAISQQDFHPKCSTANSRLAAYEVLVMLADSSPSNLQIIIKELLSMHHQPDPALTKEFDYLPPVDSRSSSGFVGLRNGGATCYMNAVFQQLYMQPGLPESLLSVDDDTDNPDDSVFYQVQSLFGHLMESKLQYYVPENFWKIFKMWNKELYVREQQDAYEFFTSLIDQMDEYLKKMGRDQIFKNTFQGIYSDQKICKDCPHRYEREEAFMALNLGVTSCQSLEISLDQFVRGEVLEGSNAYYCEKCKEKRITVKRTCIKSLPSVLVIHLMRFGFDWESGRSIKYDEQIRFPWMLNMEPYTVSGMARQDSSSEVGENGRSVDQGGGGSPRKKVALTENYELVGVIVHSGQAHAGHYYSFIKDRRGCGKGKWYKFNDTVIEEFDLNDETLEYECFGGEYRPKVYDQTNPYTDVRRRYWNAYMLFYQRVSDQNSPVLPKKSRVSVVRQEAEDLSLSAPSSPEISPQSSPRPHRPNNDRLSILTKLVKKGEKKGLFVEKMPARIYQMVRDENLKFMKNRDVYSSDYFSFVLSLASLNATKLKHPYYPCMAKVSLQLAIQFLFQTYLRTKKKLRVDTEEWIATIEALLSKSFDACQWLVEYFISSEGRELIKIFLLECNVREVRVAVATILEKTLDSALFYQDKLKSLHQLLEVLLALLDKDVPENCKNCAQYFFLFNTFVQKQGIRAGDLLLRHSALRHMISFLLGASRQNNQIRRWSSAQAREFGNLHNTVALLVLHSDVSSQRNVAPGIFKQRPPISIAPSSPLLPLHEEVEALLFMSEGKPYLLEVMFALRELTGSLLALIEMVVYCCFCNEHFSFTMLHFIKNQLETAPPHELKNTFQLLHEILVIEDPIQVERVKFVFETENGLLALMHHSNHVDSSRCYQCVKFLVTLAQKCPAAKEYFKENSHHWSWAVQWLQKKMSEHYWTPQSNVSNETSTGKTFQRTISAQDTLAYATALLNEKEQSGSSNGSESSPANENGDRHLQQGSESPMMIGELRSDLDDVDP

O=C(CCl)NCc1cccc(N2CCCC2=O)c1
inactive: USP19 0.025 | USP22 0.303 | USP24 0.00291 | USP25 -0.383 | USP28 -0.252
